# Measured values from PubChem BioAssay AID624481 (The Scripps Research Institute Molecular Screening Center, 2012).
# Unmarked numbers belong to inactive results. Activity calls are given as the source filed them. Rule as the data show it: active = inhibition above about 50%; inactive = the rest.
# Biological target: Prolyl endopeptidase-like (Mus musculus) (UniProt Q8C167)
# Test: mouse PREPL enzyme inhibition by screening hits – biochemical, gel-based competitive ABPP, fluorescence, HTS hits, PREPL inhibitor project (AID 624481)
# Conditions: purified mouse PREPL, at 20 µM, hits give high values
# Sequence of Prolyl endopeptidase-like (Mus musculus) (Q8C167 whole entry, looked up): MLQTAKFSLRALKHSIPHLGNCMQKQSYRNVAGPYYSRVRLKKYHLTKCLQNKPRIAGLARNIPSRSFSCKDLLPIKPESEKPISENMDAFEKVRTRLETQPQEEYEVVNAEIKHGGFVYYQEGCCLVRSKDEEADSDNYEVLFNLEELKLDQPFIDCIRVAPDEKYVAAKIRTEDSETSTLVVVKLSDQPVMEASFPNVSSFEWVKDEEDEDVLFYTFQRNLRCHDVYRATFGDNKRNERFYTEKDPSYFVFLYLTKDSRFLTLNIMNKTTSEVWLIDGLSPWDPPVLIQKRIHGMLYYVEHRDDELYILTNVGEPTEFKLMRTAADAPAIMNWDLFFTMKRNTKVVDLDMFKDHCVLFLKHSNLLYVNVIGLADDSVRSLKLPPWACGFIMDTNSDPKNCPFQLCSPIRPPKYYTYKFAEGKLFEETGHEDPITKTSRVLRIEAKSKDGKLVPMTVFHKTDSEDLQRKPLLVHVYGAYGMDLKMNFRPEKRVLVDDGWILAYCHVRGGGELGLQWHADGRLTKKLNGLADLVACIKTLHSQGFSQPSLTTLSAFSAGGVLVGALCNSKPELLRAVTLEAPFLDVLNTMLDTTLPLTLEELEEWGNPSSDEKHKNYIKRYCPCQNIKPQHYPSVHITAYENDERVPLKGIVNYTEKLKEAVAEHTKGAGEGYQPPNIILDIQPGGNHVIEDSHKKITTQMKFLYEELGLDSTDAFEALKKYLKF
row,Compound,inhibition
1,CCN1C(=O)/C(=C\N2CCN(c3ccccc3)CC2)SC1=S,-14%
2,CC[C@@H](C)[C@@H]1CN([C@@H](CN2CCC[C@H]2CN2C(N)=NC[C@H]2C(C)C)C(C)C)C(=N)N1CCc1ccc(Cl)c(Cl)c1,-64%
3,O=C(c1cc([N+](=O)[O-])ccc1Cl)N1CCN(c2ccc([N+](=O)[O-])cc2)CC1,-51%
4,CCN1/C(=C\c2ccc3ccccc3[n+]2CC)Sc2cc(C)ccc21,50% (active)
5,COc1ccccc1-[n+]1c(C)cc(/C=C2\Sc3ccccc3N2C)cc1C,-27%
6,C=CC[n+]1c(/C=C2\C=Cc3cc(C)ccc3N2CC)ccc2ccccc21,-26%
7,COc1ccc2cc1Oc1ccc(cc1)C[C@H]1c3cc(c(OC)cc3CCN1C)Oc1c(O)c(OC)cc3c1[C@H](C2)N(C)CC3,0%
8,CN(C)CCCNc1cc(C(C)(C)C)nc2c(-c3ccccc3)cnn12,-34%
9,CCOc1ccc(Nc2c3ccccc3nc3ccccc23)cc1,-58%
10,Oc1c(CN2CCOCC2)cc(COCc2ccccc2)c2cccnc12,-145%
11,Cc1ccc(-c2csc(=Nc3cccnc3)n2CCCn2ccnc2)cc1C,-52%
12,CCOc1ccc(CCNC(=O)c2ccc3c(=O)[nH]c4c(C(=O)NC(C)C)sc(=S)n4c3c2)cc1,14%
13,COc1ccc(-c2c(-c3ccccc3)c(C(=O)C(=O)NCCCN(C)C)n3ccc4cc(OC)c(OC)cc4c23)cc1OC,-15%
14,Nc1nn(-c2ccccc2)c(N)c1N=Nc1ccc2c(c1)OCO2,17%
